We go through 67 compounds from PubChem BioAssay AID651558 (National Center for Advancing Translational Sciences (NCATS), 2012).

Hit rate of the full screen: of about 1,200 compounds, about 480 (40%) were called active. About 29% were inconclusive and are not listed. Calls come from the whole dose curve; as a rule, active = well fitted inhibition curve with a large enough effect; inconclusive = small, poorly fitted or top-dose-only effect; inactive = no such curve, though single readings can be large or run the other way. The list shows a part of the results.
% is set by controls: 0 for no effect and ±100 for the full control effect; potency is the fitted concentration of half-maximal effect.

A short description of the test: qHTS Assay to Find Inhibitors of Chronic Active B-Cell Receptor Signaling: Hit Validation in Primary Screen. Note: nearly all actives have a fitted effect of over 75% in size. The conditions noted are these: ABC-DLBCL IkB-luc/CBR ratio luminescence, 4 h; series mostly up to 46.1 µM; activity change, negative = inhibition: at the top concentration. A digest of the protocol: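 Concentration series (3 nM to 46 uM) tested on TMD8 cells induced with doxycycline for 4 h. Filter-corrected green (IkBa fusion) over red (unfused) luciferase signal; Data were normalised to 10 uM MG-132 and untreated cell wells.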
(In general: Quantitative high-throughput screening tests each substance at several concentrations.)
Consider `COc1ccc(OC)c(C2CC(=O)c3c([nH]c(C(=O)OC(C)C)c3C)C2)c1` (configuration not stated), for which the Potency was 1.64 µM (active). Same read-out and setting: in the case of `CC(/C=N/NC(=O)c1cc(-c2ccccc2)nc2ccccc12)=C\c1ccco1` it was 5.8 µM (active); in that of `COC(=O)c1ccc(C)c(NS(=O)(=O)c2ccc3c(c2)OCCO3)c1`, 9.2 µM (active). For the compound `CCOc1cc(-c2cc(-c3ccc(NC(C)=O)cc3)nc(N)c2C#N)ccc1O`, the Potency is 20.6 µM (active). On to `COc1ccc(Nc2cc3n(c(=O)n2)CCc2cc(OC)c(OC)cc2-3)c(C)c1`, for which the Potency is 5.17 µM (active).

For the compound `COc1ccc(/C=N/NC(=O)c2[nH]c3ccc(C)cc3c2-c2ccccc2)c(C(=O)O)c1OC`, the “activity change, negative = inhibition” value was 11.9% (inactive). Still for that read-out and setting: to `COc1cc(OC)cc(C(=O)Oc2c(CN3CCOCC3)cc(Cl)c3cccnc23)c1` belongs 36.6% (inactive); to `CCOc1c(Cl)cc(CNCC(C)C)cc1OC`, -6.38% (inactive). On to `COc1cc(C(=O)NNC(=S)Nc2ccc(S(N)(=O)=O)cc2)cc(OC)c1OC`, for which the “activity change, negative = inhibition” value is -2.88% (inactive). On to `Cc1ccc(-c2oc3ncnc(N)c3c2-c2ccc(C)cc2)cc1`, for which the “activity change, negative = inhibition” value is -7.68% (inactive). Same read-out and setting: to `COc1ccccc1-c1cc(C(=O)Nc2cccnc2)no1` belongs 154% (inactive); to `Fc1ccc(NC(=S)N/N=C/c2ccc(F)c(F)c2)cc1`, 32.7% (inactive). As to `COCCCNC(=O)C[C@H]1C[C@H](C(=O)N2CCCCC2)[C@@]2(C)c3[nH]c4ccc(Cl)cc4c3CCN2C1=O`, the “activity change, negative = inhibition” value was -15.7% (inactive). With `COCCNC(=S)N/N=C(\C)c1ccccc1F`, the “activity change, negative = inhibition” value was -7.26% (inactive). Still for that read-out and setting: to `S=C(Nc1ccccc1)c1nc2ccccc2s1` belongs -4.37% (inactive). As to `Cc1ccc(C)c(/C=N/NC(=S)NC(C)C)c1`, the “activity change, negative = inhibition” value is -8.95% (inactive). Take `CCOC(=O)c1[nH]c(C)c(C(=O)OCC)c1C`: the Potency was 18.4 µM (active). The same measure, in the same setting: in the case of `CCc1ccc(CCC(=O)Nc2ncc(Cc3ccccc3Cl)s2)o1` it was 2.91 µM (active).

With `Cc1ccc(-n2cc(CNCCc3ncc(C)[nH]3)c(-c3ccc(F)cc3)n2)cc1`, the “activity change, negative = inhibition” value is -19.7% (inactive). With `O=[N+]([O-])c1ccccc1S(=O)(=O)Nc1cccc2cccnc12`, the Potency was 13 µM (active).

For `O=C(CSc1cccc[n+]1[O-])c1ccc(-c2ccccc2)cc1`, the “activity change, negative = inhibition” value was -8.79% (inactive). As to `CCn1c(O)c(N=NC(=S)NCC2CCCO2)c2ccccc21` (configuration not stated), the “activity change, negative = inhibition” value is 73.4% (inactive).

For `COc1cccc(N2CCN(C(=O)c3ccc(CS(=O)c4ccccc4Cl)o3)CC2)c1` (configuration not stated), the Potency is 1.84 µM (active). On the same count and under the same terms, in the case of `COc1ccccc1C1C2=C(COC2=O)Nc2cc3c(cc21)OCO3` (configuration not stated) it was 1.3 µM (active).

In the case of `CCOC(=O)c1ccccc1NC(=O)Cn1c(-c2nonc2N)nc2ccccc21`, the Potency is 2.31 µM (active). Same read-out and setting: in the case of `CC(C)N=C(NS(=O)(=O)c1ccccc1)C(Cl)(Cl)Cl` it was 3.26 µM (active). Regarding `O=C(CNC(=O)c1ccco1)N=Nc1c(O)n(CCc2ccccc2)c2ccccc12`, the Potency is 5.8 µM (active).

For `CCn1c(=O)c([N+](=O)[O-])c(Cl)c2ccccc21`, the Potency was 6.51 µM (active). Same read-out and setting: to `COc1ccc(C(=O)/C=C2/c3ccccc3CC(C)(C)N2C)cc1` belongs 20.6 µM (active). `COc1ccc(/C=N/NC(=O)c2[nH]c3ccc(Cl)cc3c2-c2ccccc2)c(C(=O)O)c1OC`: the “activity change, negative = inhibition” value was 11.9% (inactive).

On to `Oc1cccc(Nc2nc(N3CCOCC3)nc(N3CCOCC3)n2)c1`, for which the Potency is 8.2 µM (active). On the same count and under the same terms, in the case of `CCOc1ccc(S(=O)(=O)N2c3ccccc3CC2C)cc1` (configuration not stated) it was 14.6 µM (active); in that of `CCOCCOC(=O)c1[nH]c2c(c1C)C(=O)CC(c1cccs1)C2` (configuration not stated), 2.59 µM (active). Same read-out and setting: in the case of `Cc1ccc(/C=N/NC(=O)COc2ccccc2-c2ccccc2)cc1` it was 0.291 µM (active).

For `COc1ccc(NC(=S)N/N=C/c2ccc(F)cc2)cc1OC`, the “activity change, negative = inhibition” value was -3.66% (inactive). Turning to `COc1ccc(CNc2nc(NCc3ccc(OC)cc3)c3ncn(C4CCCC4)c3n2)cc1`, the Potency was 2.31 µM (active). The same measure, in the same setting: in the case of `CC(=O)N1CC(=O)N=C1SCC(=O)Nc1nc(C)c(-c2ccccc2)s1` it was 23.1 µM (active).

For the compound `CNC(=S)N/N=C(\C)c1cccc([N+](=O)[O-])c1`, the “activity change, negative = inhibition” value is 36% (inactive).

Take `C/C(=N\NC(=O)C(C)n1nc(C)c([N+](=O)[O-])c1C)c1ccccc1O` (configuration not stated): the “activity change, negative = inhibition” value is -4.79% (inactive).

Regarding `O=C(CCl)Nc1cc(S(=O)(=O)N2CCCCCC2)ccc1Cl`, the Potency was 20.6 µM (active). Still for that read-out and setting: to `COc1cc(C2=NOC(C(=O)NCc3ccc(F)cc3)C2)cc(OC)c1OC` (configuration not stated) belongs 4.61 µM (active). For the compound `COc1ccc(NC(=S)N/N=C/c2ccc(F)c(F)c2)cc1`, the “activity change, negative = inhibition” value is -4.94% (inactive). As for `COc1ccc(C2CC(c3ccc(OC)c(OC)c3)=NN2C(=O)c2ccccc2)cc1` (configuration not stated), the Potency was 6.51 µM (active). On to `C/C(=N\NC(=S)NC1CCCCC1)c1ccc(C)o1`, for which the “activity change, negative = inhibition” value was -3.17% (inactive). On the same count and under the same terms, in the case of `O=C(NN=C1CCCC1)c1n[nH]c2c1CCC2` it was -10.7% (inactive). With `C/C(=N\NC(=O)COc1ccc(C(C)(C)C)cc1)c1ccc(N2CCOCC2)cc1`, the “activity change, negative = inhibition” value was -11.3% (inactive).

For `CCC1=Nc2cc(C(=O)NCc3ccco3)ccc2Sc2ccc(C)cc21`, the Potency was 1.16 µM (active). As to `CCCCNC(=S)NNC(=O)CCn1nc(C)c(Br)c1C`, the “activity change, negative = inhibition” value was -4.91% (inactive).

With `C(=N\Nc1nc2ccccc2[nH]1)/C1CCCCC1`, the “activity change, negative = inhibition” value is 2.77% (inactive). On to `Fc1cccc2sc(Nc3nnc(-c4ccccc4)o3)nc12`, for which the Potency was 0.13 µM (active). On the same count and under the same terms, to `CC(=O)Nc1ccc(NS(=O)(=O)c2cc(-c3n[nH]c(=O)c4ccccc34)ccc2C)cc1` belongs 23.1 µM (active); to `COc1ccc([C@H]2CC(=O)C=C(c3ccc(OC)cc3OC)C2)cc1`, 16.4 µM (active); to `CCOc1ncccc1C(=O)N1CCN(c2cccc(C)c2C)CC1`, 5.8 µM (active).

In the case of `Nc1nc(SCc2nc(-c3ccccc3)no2)[nH]c(=O)c1-c1ccccc1`, the Potency is 20.6 µM (active).

Take `CCCc1nc([N+](=O)[O-])c(S(=O)(=O)c2ccccc2)n1CC(C)C`: the Potency is 16.4 µM (active). Take `O=C(CSc1cccc[n+]1[O-])c1ccc(Cl)s1`: the “activity change, negative = inhibition” value is -3.25% (inactive). Consider `COc1cc(OC)cc(C(=O)N/N=C(\C)CC(=O)Nc2ccccn2)c1`, for which the “activity change, negative = inhibition” value was -11.8% (inactive). `Cc1ccc(C(=O)c2cc([N+](=O)[O-])ccc2N2CCOCC2)c(C)c1`: the Potency was 4.61 µM (active). With `COc1ccc(C2=NN(C(C)=O)C(c3cccs3)C2)cc1OC` (configuration not stated), the “activity change, negative = inhibition” value was 31.9% (inactive). Same read-out and setting: in the case of `NNC(=O)c1[nH]c2ccc(Br)cc2c1-c1ccccc1` it was 3.52% (inactive); in that of `COc1cc(/C=N/N(C)c2ccccc2)ccc1O`, 85.9% (inactive).

For the compound `COc1ccc(CC2(CO)CCN(Cc3cccc4nccnc34)CC2)cc1`, the “activity change, negative = inhibition” value is -8.35% (inactive). Turning to `O=S(=O)(Nc1cccc2cccnc12)c1ccccc1`, the Potency is 13 µM (active). For `CCC(=NCCc1c(C)[nH]c2ccc(C)cc12)C1=C(O)CC(c2ccccc2)CC1=O` (configuration not stated), the Potency is 0.82 µM (active). For `CCCCNC(=S)N=Nc1c(O)[nH]c2ccccc12`, the “activity change, negative = inhibition” value is 29.1% (inactive). Take `NNC(=O)c1[nH]c2ccc(Cl)cc2c1-c1ccccc1`: the “activity change, negative = inhibition” value was -12.8% (inactive). Take `Cc1ccc2[nH]c(-c3ccccc3)cc(=O)c2c1`: the Potency is 5.17 µM (active).
